Assay outcomes deposited in PubChem by National Center for Advancing Translational Sciences (NCATS).
Hits are enriched below; roughly 19% of the tested compounds scored in any of these assays.
TGFb SMAD3 inh: qHTS for Inhibitors of TGF-b; Potency, µM (titrated, usually from 46.1 µM), for the others: top-dose activity, negative = inhibition, most hits filed as inhibitors; HepG2 CAGA-GFP TGF-b/SMAD3 reporter, GFP fluorescence, 18 h; TGF-beta stimulated, 500 pg/mL final; AID 588855, 2011; actives 1.2% (n = 410,000); further: potency means the concentration at half of the fitted maximal effect; on the % scale 0 is the no-effect control and ±100 the full control effect; nearly all actives have a fitted effect of over 65% in size
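HEPG2 CAGA-GFP cells (1000/well, DMEM with 1% FBS) were pre-incubated 2 h at 37 degrees C, given compound by pin tool, then stimulated with TGF-beta at 500 pg/mL final for 18 h before per-cell GFP fluorescence imaging.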
HepG2 viability: qHTS for Inhibitors of TGF-b: Cytotox Counterscreen. HepG2 CAGA-GFP viability, ATP luminescence, 18 h. actives 0.76% (n = 410,000). Potency, µM (doses to about 46.1 µM), inactives show at the top dose activity change, negative = cytotoxicity, usual class: cytotoxic. AID 588856, 2011; further: potency means the concentration at half of the fitted maximal effect
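HepG2 CAGA-GFP cells (1000/well, DMEM with 1% FBS) received compound, then TGF-beta at 500 pg/mL final, and were incubated 18 hours at 37 degrees C. Viability was read by CellTiter-Glo luminescence. Media-only wells were set as complete cell-killing and DMSO as no toxicity.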
DT40 TDP1 CPT: qHTS for Inhibitors of human tyrosyl-DNA phosphodiesterase 1 (TDP1): qHTS in cells in presence of CPT | Potency, µM (series often up to 46.2 µM), without a hit: at the top dose activity change, negative = growth inhibition, usual class: inhibitors | chicken DT40 Tdp1-/-;hTDP1 cells + 20 nM CPT, ATP luminescence, 48 h | actives 12% (n = 420,000); further: potency means the concentration at half of the fitted maximal effect; on the % scale 0 is the no-effect control and ±100 the full control effect; nearly all actives have a fitted effect of over 55% in size
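Cell growth measured by CellTiter-Glo luminescence after a minimum 48 h, 37 C compound exposure with 20 nM CPT in Tdp1-knockout DT40 cells stably expressing hTDP1, seeded 400/well; qHTS titration format.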
IL1B secr inh: qHTS for Inhibitors of Inflammasome Signaling: IL-1-beta AlphaLISA Primary Screen | THP-1 LPS/ATP IL-1B secretion, AlphaLISA, 16 h; stronger effect = lower value | activity change, % at 57.5 µM | actives 4.7% (n = 360,000); in the data active means activity change below about -50%; inconclusive means mostly about -30% to -49%; further: on the % scale 0 is the no-effect control and ±100 the full control effect
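THP-1 cells pretreated 1 hr with compounds (up to 57.5 uM final), then stimulated with LPS (250 ng/mL final) plus ATP (1.25 mM final); secreted IL-1B measured by AlphaLISA after 16 hr, decreased signal indicating inhibition.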
DT40 TDP1 no CPT: qHTS for Inhibitors of human tyrosyl-DNA phosphodiesterase 1 (TDP1): qHTS in cells in absence of CPT; DT40 Tdp1-/- hTDP1 cells, no CPT, ATP luminescence, 48 h; Potency, µM (series often up to 46.2 µM), for inactives: at the top dose activity change, negative = growth inhibition, most hits filed as inhibitors; actives 15% (n = 420,000); further: potency means the concentration at half of the fitted maximal effect; on the % scale 0 is the no-effect control and ±100 the full control effect; nearly all actives have a fitted effect of over 55% in size
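Camptothecin absent (DMSO only). Human TDP1-complemented DT40 knockout cells, 400 cells/well, 37 °C for minimum 48 hr; ATP measured via CellTiter-Glo, 30 min dark incubation, luminescence.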
S-ASM inh: Inhibitors of Secretory Acid Sphingomyelinase (S-ASM): qHTS; Sphingomyelin phosphodiesterase (Homo sapiens), P17405; placental ASM, HMU-PC fluorogenic substrate, 60 min; Potency, µM (highest dose often 57.5 µM), for inactives: top-dose activity change, negative = inhibition, actives largely listed as inhibitors; actives 0.006% (n = 340,000); AID 504937, 2011; further: potency means the concentration at half of the fitted maximal effect
Target sequence (P17405 47-631 limits assumed): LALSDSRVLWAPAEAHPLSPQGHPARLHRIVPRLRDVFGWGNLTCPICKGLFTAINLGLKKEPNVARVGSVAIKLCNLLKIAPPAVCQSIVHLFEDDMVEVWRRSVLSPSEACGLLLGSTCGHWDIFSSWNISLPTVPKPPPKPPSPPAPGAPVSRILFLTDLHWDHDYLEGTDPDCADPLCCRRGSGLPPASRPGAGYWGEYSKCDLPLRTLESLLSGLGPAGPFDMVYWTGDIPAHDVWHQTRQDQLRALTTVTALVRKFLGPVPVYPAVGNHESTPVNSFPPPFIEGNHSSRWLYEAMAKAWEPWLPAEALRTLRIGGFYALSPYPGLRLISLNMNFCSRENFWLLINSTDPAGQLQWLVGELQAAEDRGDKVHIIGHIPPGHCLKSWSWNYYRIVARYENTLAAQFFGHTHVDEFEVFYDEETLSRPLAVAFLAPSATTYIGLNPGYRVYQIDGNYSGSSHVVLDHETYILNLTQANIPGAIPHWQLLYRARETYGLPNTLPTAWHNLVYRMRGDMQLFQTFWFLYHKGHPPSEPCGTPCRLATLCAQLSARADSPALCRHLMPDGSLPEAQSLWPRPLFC
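qHTS format. ASM enzyme prepared from human placenta hydrolyses the fluorogenic substrate HMU-PC0 (9 uM final) over 60 min at 37 °C after a 10 min compound preincubation.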
* hit, by the source's call; i = inactive; ? = inconclusive; / = no result shown. Unless noted, the call rests on the fitted dose curve; in most records, active means well fitted curve in the direction sought with a large enough effect; inconclusive means small, poorly fitted or top-dose-only effect, or another doubt; inactive means no such curve, though single readings can be large; an effect the other way counts as inactive or inconclusive.

SMILES	TGFb SMAD3 inh	HepG2 viability	DT40 TDP1 CPT	IL1B secr inh	DT40 TDP1 no CPT	S-ASM inh
COc1ccc(CC(=O)Nc2ccc3c(c2)CCC3)cc1OC	0%	-29%	?	-21	9.2µM*	-1%
CCn1cc(C(=O)NCCc2ccccc2)c(=O)c2cc(F)c(N3CCN(C)CC3)cc21	6%	-40%	?	-26	?	-5%
COc1ccccc1CNCC(=O)Nc1cc(S(=O)(=O)N2CCCCCC2)ccc1Cl	-24%	-17%	?	-8	?	-2%
O=C(COc1ccc2c3c(c(=O)oc2c1)CCC3)Nc1ccccn1	15%	-7%	-2%	3	12%	5%
COc1cccc(C(=O)NCc2nc(-c3ccccc3)no2)c1OC	-17%	-25%	-29%	/	?	/
CC1=C(C(=O)Nc2cc(C(=O)N3CCN(c4cccc(C)c4)C(C)C3)ccc2C)SCCO1 (stereo not drawn)	-1%	-6%	?	-7	?	1%
CCC(C)c1ccc(O)c(NC(=O)c2cccnc2)c1 (stereo not drawn)	-11%	-15%	?	20	?	-2%
Cc1cc(Oc2ccc(-c3ccccc3)cc2)n2ncnc2n1	-4%	-25%	18µM*	?	-25%	7%
CC(C)COc1ccc(C(=O)Nc2cc(-c3ccccc3)no2)cc1	2%	-13%	?	/	?	/
CCOC(=O)c1cc(C)n(-c2ccc(OC)c(OC)c2)c1C	0%	3%	?	7	18µM*	2%
Nn1c(SCC(=O)Nc2ccc3c(c2)OCCO3)nnc(CCC(=O)O)c1=O	-1%	-1%	21µM*	-4	?	9%
CCCCOc1ccc(C(=O)NCC(=O)N2CCN(Cc3ccc4c(c3)OCO4)CC2)cc1	16%	2%	?	-6	13µM*	3%
Cc1nc(=S)c2c([nH]1)-c1ccccc1CC21CCCCC1	0%	-62%	21µM*	1	18µM*	3%
CCOC(=O)Cn1c(=O)n(-c2cccc(Cl)c2)c2nc(-c3ccccc3Cl)nc(C(N)=O)c21	?	-26%	/	/	/	/
COc1ccccc1-n1cc(CN2CCc3onc(-c4ccc(Br)cc4)c3C2=O)nn1	/	/	?	-24	?	/
COc1ccc2oc(-c3ccc(C)c(NC(=O)c4ccc5c(c4)OCCO5)c3)nc2c1	-4%	3%	?	/	16µM*	/
COc1cccc(OCc2cc(/C=N/NC(=O)c3ccn[nH]3)ccc2OC)c1	0%	-35%	?	34	26µM*	-4%
COC(=O)c1ccc2c(=O)n(CCCCCC(=O)N3CCN(c4ccccc4)CC3)c(=O)[nH]c2c1	-14%	-33%	18µM*	-18	10µM*	29%
COc1ccc(C2CC(c3ccccc3)=NN2C(=O)c2ccc(F)cc2)cc1 (stereo not drawn)	?	-23%	?	-64*	29µM*	-2%
CCOC(=O)c1sc(=N)n(-c2ccc(OC)cc2)c1C	-23%	-17%	?	-18	?	-2%
CCN(CC)CCNC(=O)c1c(C)n(-c2ccccc2)c2cc(Br)c(OC)cc12	?	20µM*	?	?	18µM*	-12%
Cc1cc(O)c(C(=O)/C=C/c2cccc([N+](=O)[O-])c2)c(=O)o1	-11%	-6%	?	-3	?	1%
